The values below come from PubChem BioAssay AID861 (The Scripps Research Institute Molecular Screening Center, 2007).

In all, about 200,000 compounds went through this assay and about 360 (0.18%) were called active. This is one part of a sample in which actives are shown more often than they occur. Values without a mark were called inactive. Cut-off read from the data, not from the text of the source: active = inhibition above about 25%; inactive = the rest.

The term inhibition denotes the drop in the measured response relative to a control, in per cent.

In this assay the target is Toll-like receptor 4 (Homo sapiens) + Myeloid differentiation primary response protein MyD88 (Homo sapiens) (UniProt O00206+Q99836). The assay can be described thus: disruptors of TLR4 binding to MyD88 – cell-based, HeLa CL3-4, BLA complementation, FRET ratio, primary screen (AID 861).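 Note: 0% = vehicle and 100% = reference inhibitor.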 The note with it: HeLa CL3-4 TLR4/MyD88 BLA complementation, at 8.4 µM, stronger effect = higher value.
Sequence of Toll-like receptor 4 (Homo sapiens) + Myeloid differentiation primary response protein MyD88 (Homo sapiens) (O00206 whole entry, looked up): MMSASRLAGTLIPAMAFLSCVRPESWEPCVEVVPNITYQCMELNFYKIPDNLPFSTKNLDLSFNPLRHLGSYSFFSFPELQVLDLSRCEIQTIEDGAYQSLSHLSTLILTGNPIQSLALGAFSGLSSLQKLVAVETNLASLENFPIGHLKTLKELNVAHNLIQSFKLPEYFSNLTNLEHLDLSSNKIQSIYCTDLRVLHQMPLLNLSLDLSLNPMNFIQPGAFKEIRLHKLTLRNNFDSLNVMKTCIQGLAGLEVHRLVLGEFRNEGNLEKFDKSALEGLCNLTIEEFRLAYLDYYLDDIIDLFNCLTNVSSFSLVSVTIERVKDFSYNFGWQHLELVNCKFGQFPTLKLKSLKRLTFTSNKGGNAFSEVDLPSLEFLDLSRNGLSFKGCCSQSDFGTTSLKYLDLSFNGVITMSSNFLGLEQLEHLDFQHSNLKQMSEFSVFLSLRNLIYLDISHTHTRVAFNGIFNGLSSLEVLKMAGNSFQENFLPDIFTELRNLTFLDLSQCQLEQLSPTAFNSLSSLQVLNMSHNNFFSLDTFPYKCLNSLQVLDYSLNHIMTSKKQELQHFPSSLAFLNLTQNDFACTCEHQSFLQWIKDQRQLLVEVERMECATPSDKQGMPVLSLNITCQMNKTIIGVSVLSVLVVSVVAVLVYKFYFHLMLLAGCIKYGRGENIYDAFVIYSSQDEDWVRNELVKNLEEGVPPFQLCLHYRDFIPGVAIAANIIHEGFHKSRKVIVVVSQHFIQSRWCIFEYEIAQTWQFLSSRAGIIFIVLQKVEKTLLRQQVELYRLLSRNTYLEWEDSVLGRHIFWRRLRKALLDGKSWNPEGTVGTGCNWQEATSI
Sequence of Toll-like receptor 4 (Homo sapiens) + Myeloid differentiation primary response protein MyD88 (Homo sapiens) (Q99836 whole entry, looked up): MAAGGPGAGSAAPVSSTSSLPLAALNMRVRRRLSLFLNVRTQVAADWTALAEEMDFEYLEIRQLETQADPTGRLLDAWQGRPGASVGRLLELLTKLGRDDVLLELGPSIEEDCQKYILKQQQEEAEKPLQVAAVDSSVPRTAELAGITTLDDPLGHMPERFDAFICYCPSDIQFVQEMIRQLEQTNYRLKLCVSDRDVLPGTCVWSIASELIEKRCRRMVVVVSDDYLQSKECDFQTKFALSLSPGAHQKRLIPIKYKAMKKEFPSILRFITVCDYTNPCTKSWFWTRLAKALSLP
For the compound `O=[N+]([O-])c1ccc(N2CCN(CC(O)COc3ccccc3)CC2)cc1` (configuration not stated), the inhibition is 5.02%.
Then `Cc1ccc2[nH]c(=O)c(CN3CCCCC3)c(-c3ccccc3)c2c1`, with 16.6%; and `COc1ccc(-c2[nH]ncc2/C=N/NC(=O)c2cc(Br)ccc2O)c(OC)c1`, with -5.73%; and `CS(=O)(=O)N(Cc1ccccc1Cl)c1ccc(C(=O)NCc2cccnc2)cc1`, with -15.2%.
Under `Cc1nn(C)c(C)c1CN(C(=O)CCc1nnc(Cc2c[nH]c3ccccc23)o1)C(C)C` stands -4.71%; under `Cc1ccc(Oc2cc(NC(=O)CCCn3nc(C)c([N+](=O)[O-])c3C)cc([N+](=O)[O-])c2)cc1`, -10.9%; under `COc1cc(OC)cc(-c2nnc(N(C)C(=O)c3ccncc3)s2)c1`, 11.3%.
Under `COC(CNC(=O)Cn1ncc2ccsc2c1=O)OC` stands -15.6%.
For `COc1cccc(NCCC(=O)c2cccc([N+](=O)[O-])c2)c1`, the inhibition is 9.38%.
Then `O=C(CNC1CCCCC1)NCC1(c2ccccc2)CCCC1`, with -4.02%.
As for `COc1ccc(NC(=S)NCC2CCN(c3ccc(OC)cc3)C2)cc1` (configuration not stated), the inhibition is -0.81%.
As to `COc1ccccc1-c1nc(SC)n[nH]1`, the inhibition is -2.94%.
Turning to `CSCCC(NS(=O)(=O)c1ccc2c(c1)oc(=O)n2C)C(=O)NC1CCCc2ccccc21` (configuration not stated), the inhibition was 7.47%.
Then `CC12CN(NC(=O)c3ccc(Cl)cc3)C3(C#N)CC1CCC23C` (configuration not stated), with 1.1%; and `COc1ccc(/C=C2/C(=O)OCc3cc(OC)c(OC)cc32)c(OC)c1`, with -8.99%.
Take `COC(=O)Cc1nc2ccccc2[nH]1`: the inhibition was 9.21%.
Under `O=C(Nc1ccccc1Cc1ccccc1)c1ccc2c(c1)SC1=NS(=O)(=O)CCN12` stands 14.2%.
As for `CCSc1nc(C)nc2c1oc1ccccc12`, the inhibition is 1.7%.
Regarding `CN(C)c1ccc(C=NCCc2ccc(S(N)(=O)=O)cc2)cc1`, the inhibition was -10.3%.
Then `CNC(=O)c1ccsc1NC(=O)c1ccc(S(=O)(=O)N2CCOCC2)cc1`, with 0.17%; and `COc1cc(/C=N/O)ccc1OCc1ccc([N+](=O)[O-])cc1`, with -3.68%; and `CCn1c2ccccc2c2cc(NC(=O)C/C(C)=N/NC(=O)c3ccccc3N)ccc21`, with -6.09%.
Consider `CCO/C=C1\C(=O)N(c2ccc(OCC)cc2)C(=O)c2ccccc21`, for which the inhibition is 5.91%.
Under `COc1ccc2cc(CCl)c(Cl)nc2c1` stands 2.67%; under `CC(=O)c1cc(C#N)c(N2CCCCC2)nc1C`, 7.39%.
Under `O=C(/C=C/c1ccc(F)cc1)Nc1cccc(S(=O)(=O)Nc2cccc(C(F)(F)F)c2)c1` stands -0.34%; under `COc1ccc(-c2nn(-c3ccccc3)cc2/C=N/Nc2ccccn2)cc1OC`, -3.61%.
